These results are taken from ChEMBL document CHEMBL5606458, “ASAP - ZIKV NS2B-NS3 protease fluorescence single point” (2024).

The target of the experiment is Nonstructural protein 3 (Zika virus) (UniProt A0A024AXB9).
The mark [1] stands for this setting: PRVABC59, Concentration 50.0 uM, Number of replicates 1.0.
[2] abbreviates: PRVABC59, Concentration 15.0 uM, Number of replicates 1.0.

About 160 (5.9%) of roughly 2,700 compounds showed an effect of 50% or more. This is one part of a sample in which strong results are shown more often than they occur.

Sequence of Nonstructural protein 3 (Zika virus) (A0A024AXB9 as listed by the source): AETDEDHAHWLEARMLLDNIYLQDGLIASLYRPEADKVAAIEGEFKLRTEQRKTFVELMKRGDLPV

A word on the inhibition: it is the change of the read-out against control, counted positive when it falls. Take `COc1cc(NC(=O)C2CCN(c3ccc(C=O)cc3)CC2)cc(OC)c1`: the inhibition under setting [1] worked out at 28%.
For the compound `O=Cc1ccc(N2CCC(C(=O)Nc3cc(Cl)cc(Cl)c3O)CC2)cc1`, the inhibition under setting [1] was determined as 92.4%.
The same measure, in the same setting: for `O=Cc1ccc(N2CCC(C(=O)Nc3ccc(O)cc3[N+](=O)[O-])CC2)cc1` the value was 38.4%; for `O=Cc1ccc(N2CCC(C(=O)Nc3cc(Cl)ccc3Br)CC2)cc1`, 19.5%; for `O=Cc1ccc(N2CCC(C(=O)Nc3cc(Cl)c(O)c(Cl)c3)CC2)cc1`, 98.7%.
As to `O=Cc1ccc(N2CCC(C(=O)Nc3ccc([N+](=O)[O-])cc3Cl)CC2)cc1`, under setting [1], the inhibition came out at 39.8%.
Take `O=Cc1ccc(N2CCC(C(=O)Nc3cc(Cl)c(F)c(Cl)c3)CC2)cc1`: the inhibition under setting [1] was determined as 20.1%.
For `O=Cc1ccc(N2CCC(C(=O)Nc3c(Cl)cc(Cl)cc3Br)CC2)cc1`, the inhibition under setting [1] was found to be 22.3%.
With `O=Cc1ccc(N2CCC(C(=O)Nc3cc(Cl)cc([N+](=O)[O-])c3O)CC2)cc1`, the inhibition under setting [1] stood at 93.4%.
In the case of `O=Cc1ccc(N2CCC(C(=O)Nc3ccc(Cl)c(Cl)c3)CC2)cc1`, the inhibition under setting [1] was determined as 22.8%.
Regarding `Cc1cc(-c2nn(C)cc2NC(=O)c2ccccc2C(F)(F)F)[nH]n1`, the inhibition (PRVABC59, Concentration 49.5 uM, Number of replicates 2.0, Standard deviation 1.8946804704330402 %) was -3.15%; the inhibition (PRVABC59, Concentration 99.01 uM, Number of replicates 2.0, Standard deviation 0.666066751064398 %) was -1.39%; the inhibition (PRVABC59, Concentration 198.0 uM, Number of replicates 2.0, Standard deviation 1.3743584908968294 %) was determined as 2.3%.
`O=C(Nc1cnc(Br)c(Cl)n1)c1cc(Cl)ccc1NS(=O)(=O)c1ccc(Oc2ccccc2Cl)cc1`: the inhibition under setting [2] was 20.6%.
For the compound `O=Cc1ccc(N2CCC(C(=O)NCCc3ccc(C(F)(F)F)cc3)CC2)cc1`, the inhibition under setting [1] turned out to be 25.7%.
Regarding `CCOC(=O)c1cc(Cn2cc(C3CCNCC3)c(C)n2)on1`, the inhibition was -0.431% (PRVABC59, Concentration 49.5 uM, Number of replicates 2.0, Standard deviation 3.597880558823145 %); -1.41% (PRVABC59, Concentration 99.01 uM, Number of replicates 2.0, Standard deviation 3.9852172616025077 %); -2.54% (PRVABC59, Concentration 198.0 uM, Number of replicates 2.0, Standard deviation 1.6156285466659275 %).
Consider `CC1(C)[C@H]2CC[C@]1(C)[C@H](NC(=O)C1CCN(c3ccc(C=O)cc3)CC1)C2`, for which the inhibition under setting [1] was -4.03%.
Turning to `O=Cc1ccc(N2CCC(C(=O)Nc3cccc(Cl)c3Br)CC2)cc1`, the inhibition under setting [1] was 21%.
Take `c1cnc(N2CCOCC2)c(CN2CC[C@H](c3c[nH]c4ccccc34)C2)c1`: the inhibition is 4.93% (PRVABC59, Concentration 49.5 uM, Number of replicates 2.0, Standard deviation 0.5816150455075427 %); 10.2% (PRVABC59, Concentration 99.01 uM, Number of replicates 2.0, Standard deviation 1.6761828626765602 %); 18.9% (PRVABC59, Concentration 198.0 uM, Number of replicates 2.0, Standard deviation 1.4600963075359947 %).
As for `Nc1ccc(Cl)c2ncccc12`, the inhibition reads like this: (PRVABC59, Concentration 49.95 uM, Number of replicates 2.0, Standard deviation 10.856665376334321 %) 2.86%; (PRVABC59, Concentration 99.9 uM, Number of replicates 2.0, Standard deviation 9.901328830284072 %) 10.8%.
Consider `Nc1cccc2c(Cl)ccnc12`, for which the inhibition by setting is: (PRVABC59, Concentration 49.95 uM, Number of replicates 2.0, Standard deviation 13.26082141913299 %) 25%; (PRVABC59, Concentration 99.9 uM, Number of replicates 2.0, Standard deviation 5.807935528538471 %) 61.3%.
On to `Nc1ccc(Cl)c2cccnc12`, for which, where the note is “PRVABC59, Concentration 99.9 uM, Number of replicates 2.0, Standard deviation 7.433905478836123 %”, the inhibition was -9.18%.
In the case of `Cc1ccc(CN(C(=O)C2CCN(c3ccc(C=O)cc3)CC2)C2CC2)s1`, the inhibition under setting [1] stood at 27.6%.
As to `CC(=O)N[C@@H](CCCCN)C(=O)Nc1cccc2c(Cl)cc(C)nc12`, the inhibition (PRVABC59, Concentration 49.95 uM, Number of replicates 2.0, Standard deviation 3.802363243631691 %) is 19.9% and the inhibition (PRVABC59, Concentration 99.9 uM, Number of replicates 2.0, Standard deviation 2.8723353743500515 %) came to 37.2%.
Consider `Cc1cc(CO)c2cccc(NC(=O)CCN)c2n1`, for which the inhibition runs as follows: (PRVABC59, Concentration 49.95 uM, Number of replicates 2.0, Standard deviation 0.34164167967973086 %) 58.9%; (PRVABC59, Concentration 99.9 uM, Number of replicates 2.0, Standard deviation 0.25939261057290325 %) 94.2%.
With `CC(=O)N[C@@H](CCCN)C(=O)Nc1cccc2c(Cl)cc(C)nc12`, the inhibition (PRVABC59, Concentration 99.9 uM, Number of replicates 2.0, Standard deviation 3.96053156793845 %) is 2.63%.
On to `Cc1cc(CO)c2cccc(Cc3cccc(NC(=O)c4nc(N)n[nH]4)c3)c2n1`, for which the inhibition by setting is: (PRVABC59, Concentration 49.95 uM, Number of replicates 2.0, Standard deviation 3.2981012364268594 %) -0.767%; (PRVABC59, Concentration 99.9 uM, Number of replicates 2.0, Standard deviation 3.2421151330326254 %) 4.54%.
With `Cc1cc(CO)c2cccc(NC(=O)[C@@H](N)CCN)c2n1`, the inhibition is 7.81% (PRVABC59, Concentration 49.95 uM, Number of replicates 2.0, Standard deviation 10.156724992387474 %) and 6.58% (PRVABC59, Concentration 99.9 uM, Number of replicates 2.0, Standard deviation 27.740304464442595 %).
For `Cc1cc(CO)c2cccc(Cc3ccccc3NC(=O)c3nc(N)n[nH]3)c2n1`, the inhibition was -1.17% (PRVABC59, Concentration 49.95 uM, Number of replicates 2.0, Standard deviation 1.1858913556413317 %) and 2.56% (PRVABC59, Concentration 99.9 uM, Number of replicates 2.0, Standard deviation 1.6592298829189325 %).
With `Cc1cc(Cl)c2cccc(NC(=O)CCN)c2n1`, the inhibition was found to be 95.1% (PRVABC59, Concentration 49.95 uM, Number of replicates 2.0, Standard deviation 0.2024559271573544 %) and 91.2% (PRVABC59, Concentration 99.9 uM, Number of replicates 2.0, Standard deviation 0.15816464699422608 %).
With `Cc1cc(CO)c2cccc(NC(=O)c3nc(N)n[nH]3)c2n1`, the inhibition was 28.9% (PRVABC59, Concentration 49.95 uM, Number of replicates 2.0, Standard deviation 1.6810779662500097 %) and 60.8% (PRVABC59, Concentration 99.9 uM, Number of replicates 2.0, Standard deviation 2.6897269039186593 %).
Consider `Cc1cc(CO)c2cccc(NC(=O)Cc3cccc(CN)c3)c2n1`, for which the inhibition (PRVABC59, Concentration 49.95 uM, Number of replicates 2.0, Standard deviation 2.002239649301327 %) was found to be 8.36% and the inhibition (PRVABC59, Concentration 99.9 uM, Number of replicates 2.0, Standard deviation 0.9082841415474754 %) was 22.1%.
For `O=C(Nc1c(Cl)cncc1Cl)c1cc(Cl)ccc1NS(=O)(=O)c1ccc(Oc2ccccc2Cl)cc1`, the inhibition under setting [2] was 22%.
As for `O=Cc1ccc(N2CCC(C(=O)NC[C@@H](c3ccc(Cl)cc3)N3CCCC3)CC2)cc1`, under setting [1], the inhibition is 18.7%.
On to `O=Cc1ccc(N2CCC(C(=O)Nc3nc4cc(Cl)ccc4s3)CC2)cc1`, for which the inhibition under setting [1] turned out to be 22.7%.
As to `CN1CCN(c2ccccc2NC(=O)C2CCN(c3ccc(C=O)cc3)CC2)CC1`, the inhibition under setting [1] came to 22.1%.
Take `CC(=O)N[C@@H](CCCN)C(=O)Nc1cccc2cccnc12`: the inhibition came to 19.2% (PRVABC59, Concentration 49.95 uM, Number of replicates 2.0, Standard deviation 1.6196420224622259 %) and 38.7% (PRVABC59, Concentration 99.9 uM, Number of replicates 2.0, Standard deviation 2.0688397621434533 %).
On to `N[C@@H]1CCCC[C@H]1C(=O)Nc1cccc2cccnc12`, for which, under “PRVABC59, Concentration 99.9 uM, Number of replicates 2.0, Standard deviation 1.8980185851288 %”, the inhibition was -8.2%.
Take `O=C(Nc1cccc2cccnc12)C1CCNCC1`: the inhibition (PRVABC59, Concentration 49.95 uM, Number of replicates 2.0, Standard deviation 0.5440976068370852 %) amounted to 42.6% and the inhibition (PRVABC59, Concentration 99.9 uM, Number of replicates 2.0, Standard deviation 0.5440976068370852 %) stood at 92%.
For the compound `O=C(c1cc(Cl)ccc1NS(=O)(=O)c1ccc(Oc2ccccc2Cl)cc1)N1CCC(O)(c2ccc(Cl)cc2)CC1`, under setting [2], the inhibition stood at 26.1%.
As to `O=C(N[C@@H](Cc1ccccc1)c1ccccc1)c1cc(Cl)ccc1NS(=O)(=O)c1ccc(Oc2ccccc2Cl)cc1`, under setting [2], the inhibition was 28.3%.
Turning to `C[C@@H](NC(=O)c1cc(Cl)ccc1NS(=O)(=O)c1ccc(Oc2ccccc2Cl)cc1)c1cccc(Br)c1`, the inhibition under setting [2] came to 35.8%.
`O=C(N[C@@H](CO)Cc1ccccc1)c1cc(Cl)ccc1NS(=O)(=O)c1ccc(Oc2ccccc2Cl)cc1`: the inhibition under setting [2] was determined as 33.2%.
For `O=C(N[C@H](CO)Cc1ccc(Cl)cc1)c1cc(Cl)ccc1NS(=O)(=O)c1ccc(Oc2ccccc2Cl)cc1`, under setting [2], the inhibition is 50.2%.
On the same count and under the same terms, next, `O=C(N[C@@H](c1ccccc1)c1ccc(Br)cc1)c1cc(Cl)ccc1NS(=O)(=O)c1ccc(Oc2ccccc2Cl)cc1`: 8.89%; `O=C(N[C@H](CO)CC1CCCCC1)c1cc(Cl)ccc1NS(=O)(=O)c1ccc(Oc2ccccc2Cl)cc1`: 40.7%.
Consider `O=C(NC(c1ccccc1)c1ccccc1)c1cc(Cl)ccc1NS(=O)(=O)c1ccc(Oc2ccccc2Cl)cc1`, for which, under setting [2], the inhibition was determined as 55%.
Consider `O=C(N[C@H](c1ccccc1)c1ccco1)c1cc(Cl)ccc1NS(=O)(=O)c1ccc(Oc2ccccc2Cl)cc1`, for which the inhibition under setting [2] came out at 53.4%.
With `O=C(NCC(c1ccccc1)c1ccccc1)c1cc(Cl)ccc1NS(=O)(=O)c1ccc(Oc2ccccc2Cl)cc1`, the inhibition under setting [2] is 12.2%.
With `Cc1ccc2ccccc2c1NC(=O)c1cc(Cl)ccc1NS(=O)(=O)c1ccc(Oc2ccccc2Cl)cc1`, the inhibition under setting [2] is 26.4%.
As to `O=Cc1ccc(N2CCC(C(=O)N3CCC(Oc4ncccn4)CC3)CC2)cc1`, the inhibition under setting [1] stood at 25.2%.
Same read-out and setting: for `O=Cc1ccc(N2CCC(C(=O)Nc3cc(Cl)nc(Cl)n3)CC2)cc1` the value was 17.4%.
Consider `O=C(O)c1cccc(NC(=O)c2cccc(Br)c2)c1`, for which the inhibition (PRVABC59, Concentration 49.5 uM, Number of replicates 2.0, Standard deviation 2.5009940749301487 %) was -0.982%; the inhibition (PRVABC59, Concentration 99.01 uM, Number of replicates 2.0, Standard deviation 3.0157213975013266 %) was 0.926%; the inhibition (PRVABC59, Concentration 198.0 uM, Number of replicates 2.0, Standard deviation 3.887437163113113 %) came out at 4.65%.
With `CC(C)(CNC(=O)c1cc(Cl)ccc1NS(=O)(=O)c1ccc(Oc2ccccc2Cl)cc1)c1cccc(Cl)c1`, the inhibition under setting [2] was 47.6%.
